The values that follow come from paper PMC7862700, “An all-to-all approach to the identification of sequence-specific readers for epigenetic DNA modifications on cytosine”.

Common to all, as to experiment: DAPPL (digital affinity profiling via proximity ligation, sequencing); 10 mM Tris-HCl pH 7.5, 50 mM NaCl, 1 mM DTT, 4% glycerol, room temperature, 30 min; GST-TFs on glutathione beads, 16-mer random dsDNA library, 0.1% formaldehyde crosslink after washing; high values mean tight binding
Holding throughout (conditions): protein: recombinant; tags: N-terminal GST; dsDNA, one strand shown

For one assay, the target named is T1, FLI1 (Homo sapiens, UniProt Q01543 1-452).
T1 sequence: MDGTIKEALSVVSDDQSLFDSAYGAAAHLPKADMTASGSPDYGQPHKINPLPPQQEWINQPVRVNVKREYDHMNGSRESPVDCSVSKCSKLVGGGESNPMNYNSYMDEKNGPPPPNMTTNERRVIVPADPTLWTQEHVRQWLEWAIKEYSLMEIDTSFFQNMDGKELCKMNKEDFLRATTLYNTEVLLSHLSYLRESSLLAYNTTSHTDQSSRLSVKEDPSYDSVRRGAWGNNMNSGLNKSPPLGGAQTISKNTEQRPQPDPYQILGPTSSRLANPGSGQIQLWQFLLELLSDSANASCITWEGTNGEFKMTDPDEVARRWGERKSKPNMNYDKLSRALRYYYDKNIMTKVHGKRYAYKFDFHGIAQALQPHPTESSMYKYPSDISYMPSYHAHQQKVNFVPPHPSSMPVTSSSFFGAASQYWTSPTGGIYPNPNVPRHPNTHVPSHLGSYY
The gist of the method: (§1)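 Pools of DNA-barcoded human transcription factors, expressed in yeast as GST fusions on glutathione beads and combined with a tag-only sample, were incubated with 200 nmole of a 16-mer random double-stranded DNA library. Incubation took 30 min at room temperature in Tris/NaCl/DTT/glycerol buffer and was followed by washing, 0.1% formaldehyde crosslinking, proximity ligation (BsaI/T4 ligase, 1 h, 37 °C), PCR amplification and sequencing on an Illumina NextSeq500. Binding signal is the ratio of a hexamer's read frequency for a factor to its frequency for the tag-only sample.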

The target in another assay is T2, GABPA (Homo sapiens, UniProt Q06546 1-454).
T2 sequence: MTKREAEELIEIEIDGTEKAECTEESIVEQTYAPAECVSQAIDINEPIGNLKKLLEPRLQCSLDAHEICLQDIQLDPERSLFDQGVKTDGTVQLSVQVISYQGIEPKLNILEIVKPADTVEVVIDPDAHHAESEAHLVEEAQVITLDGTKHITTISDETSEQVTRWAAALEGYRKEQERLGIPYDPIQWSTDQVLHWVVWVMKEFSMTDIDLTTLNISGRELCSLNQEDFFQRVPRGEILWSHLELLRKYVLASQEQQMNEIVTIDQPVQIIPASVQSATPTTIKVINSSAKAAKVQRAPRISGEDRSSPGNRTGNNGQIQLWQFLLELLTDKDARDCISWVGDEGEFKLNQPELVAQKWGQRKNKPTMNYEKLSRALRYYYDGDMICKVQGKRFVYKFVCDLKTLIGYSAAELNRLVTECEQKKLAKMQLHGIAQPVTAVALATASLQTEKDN
In short, it runs like this:
as §1

In the next assay the target is T3, ERG (Homo sapiens, UniProt P11308 1-479).
T3 sequence: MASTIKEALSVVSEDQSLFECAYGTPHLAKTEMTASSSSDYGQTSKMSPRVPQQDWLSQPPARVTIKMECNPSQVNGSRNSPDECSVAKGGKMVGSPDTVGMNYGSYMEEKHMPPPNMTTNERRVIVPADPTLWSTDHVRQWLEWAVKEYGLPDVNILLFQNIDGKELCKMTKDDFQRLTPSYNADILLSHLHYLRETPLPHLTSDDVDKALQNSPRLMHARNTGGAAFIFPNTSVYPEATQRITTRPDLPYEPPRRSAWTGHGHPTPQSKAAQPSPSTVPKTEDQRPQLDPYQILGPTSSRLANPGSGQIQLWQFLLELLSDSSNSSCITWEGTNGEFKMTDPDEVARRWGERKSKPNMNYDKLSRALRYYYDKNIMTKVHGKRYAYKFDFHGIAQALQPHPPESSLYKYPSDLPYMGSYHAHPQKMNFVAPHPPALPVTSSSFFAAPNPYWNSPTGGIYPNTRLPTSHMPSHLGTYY
In short, it runs like this: as §1

The target in the next assay is ELF1 (Homo sapiens, UniProt P32519 1-619). The gist of the method:
as §1

The target of the next assay is T4, EHF (Homo sapiens, UniProt Q9NZC4 1-300).
T4 sequence: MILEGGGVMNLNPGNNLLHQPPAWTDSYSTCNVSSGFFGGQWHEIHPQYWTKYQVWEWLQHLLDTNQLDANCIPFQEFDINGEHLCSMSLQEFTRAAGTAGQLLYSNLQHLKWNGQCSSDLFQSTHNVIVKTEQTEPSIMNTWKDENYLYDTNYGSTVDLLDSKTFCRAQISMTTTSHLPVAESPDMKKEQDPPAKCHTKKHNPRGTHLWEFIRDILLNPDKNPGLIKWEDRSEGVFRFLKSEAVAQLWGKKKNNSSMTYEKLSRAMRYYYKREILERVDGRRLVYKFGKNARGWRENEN
In short, it runs like this:
as §1

The target of another assay is SPI1 (Homo sapiens, UniProt P17947 1-270). The gist of the method:
as §1

The target of another assay is SPIB (Homo sapiens, UniProt Q01892 1-262). The gist of the method: as §1
Chain of SPIB (Q01892 whole entry): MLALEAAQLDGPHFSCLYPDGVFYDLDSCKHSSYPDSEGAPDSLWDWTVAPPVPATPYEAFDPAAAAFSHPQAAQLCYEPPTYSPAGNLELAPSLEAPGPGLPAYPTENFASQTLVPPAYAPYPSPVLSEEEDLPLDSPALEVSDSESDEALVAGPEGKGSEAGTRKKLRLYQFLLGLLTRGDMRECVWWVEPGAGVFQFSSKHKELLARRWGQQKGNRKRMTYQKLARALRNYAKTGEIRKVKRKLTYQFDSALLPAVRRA
The target of the next assay is T5, FEV (Homo sapiens, UniProt Q99581 1-238).
T5 sequence: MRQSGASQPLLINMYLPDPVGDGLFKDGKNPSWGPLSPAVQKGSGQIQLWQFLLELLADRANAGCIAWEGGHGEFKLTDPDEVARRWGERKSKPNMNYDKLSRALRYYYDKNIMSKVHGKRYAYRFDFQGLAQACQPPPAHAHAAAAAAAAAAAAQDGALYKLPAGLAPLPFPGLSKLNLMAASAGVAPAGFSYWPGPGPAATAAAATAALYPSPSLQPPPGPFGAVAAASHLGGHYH
In short, it runs like this:
as §1

The target in a further assay is ETV5 (Homo sapiens, UniProt P41161 1-510). The gist of the method: as §1
Chain of ETV5 (P41161 whole entry): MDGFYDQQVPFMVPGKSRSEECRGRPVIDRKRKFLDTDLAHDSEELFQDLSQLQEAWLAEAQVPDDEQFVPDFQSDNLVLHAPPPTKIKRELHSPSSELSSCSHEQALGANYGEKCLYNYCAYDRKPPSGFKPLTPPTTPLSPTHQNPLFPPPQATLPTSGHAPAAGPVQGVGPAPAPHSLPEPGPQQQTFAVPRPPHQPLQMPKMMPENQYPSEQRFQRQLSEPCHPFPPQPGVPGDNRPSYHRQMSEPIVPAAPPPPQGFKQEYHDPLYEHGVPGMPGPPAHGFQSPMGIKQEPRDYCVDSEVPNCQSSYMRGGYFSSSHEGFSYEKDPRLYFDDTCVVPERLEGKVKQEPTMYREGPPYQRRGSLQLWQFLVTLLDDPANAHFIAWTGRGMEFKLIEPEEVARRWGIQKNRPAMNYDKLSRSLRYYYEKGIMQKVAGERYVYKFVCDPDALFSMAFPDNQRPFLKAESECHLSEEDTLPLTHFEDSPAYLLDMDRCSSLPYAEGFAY
The target in the next assay is T6, SPIC (Homo sapiens, UniProt Q8N5J4 1-248).
T6 sequence: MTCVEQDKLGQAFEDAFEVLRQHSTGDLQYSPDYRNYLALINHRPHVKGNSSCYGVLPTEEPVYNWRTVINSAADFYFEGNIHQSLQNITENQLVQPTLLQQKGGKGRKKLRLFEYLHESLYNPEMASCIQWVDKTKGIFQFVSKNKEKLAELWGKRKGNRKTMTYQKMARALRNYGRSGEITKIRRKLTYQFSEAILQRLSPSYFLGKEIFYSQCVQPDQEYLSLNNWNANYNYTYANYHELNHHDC
The gist of the method: as §1

The next assay deals with ELF4 (Homo sapiens, UniProt Q99607 1-663). The gist of the method:
as §1

The target of the next assay is ETV1 (Homo sapiens, UniProt P50549 1-477). The gist of the method: as §1
Chain of ETV1 (P50549 whole entry): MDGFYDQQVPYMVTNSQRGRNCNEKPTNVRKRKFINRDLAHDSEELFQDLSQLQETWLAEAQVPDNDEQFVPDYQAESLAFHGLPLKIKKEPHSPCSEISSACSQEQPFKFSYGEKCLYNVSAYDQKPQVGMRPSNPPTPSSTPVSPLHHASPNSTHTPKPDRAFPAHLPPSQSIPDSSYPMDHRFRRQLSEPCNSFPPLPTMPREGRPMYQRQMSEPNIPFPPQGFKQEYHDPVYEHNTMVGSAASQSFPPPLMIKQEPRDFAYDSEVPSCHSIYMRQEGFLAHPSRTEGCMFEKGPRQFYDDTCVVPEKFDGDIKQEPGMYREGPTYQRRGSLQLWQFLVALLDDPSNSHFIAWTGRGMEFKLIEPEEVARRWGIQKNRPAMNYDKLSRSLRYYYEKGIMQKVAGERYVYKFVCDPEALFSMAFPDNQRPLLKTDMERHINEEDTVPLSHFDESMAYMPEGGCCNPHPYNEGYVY
Another assay concerns the target T7, ERF (Homo sapiens, UniProt P50548 1-548).
T7 sequence: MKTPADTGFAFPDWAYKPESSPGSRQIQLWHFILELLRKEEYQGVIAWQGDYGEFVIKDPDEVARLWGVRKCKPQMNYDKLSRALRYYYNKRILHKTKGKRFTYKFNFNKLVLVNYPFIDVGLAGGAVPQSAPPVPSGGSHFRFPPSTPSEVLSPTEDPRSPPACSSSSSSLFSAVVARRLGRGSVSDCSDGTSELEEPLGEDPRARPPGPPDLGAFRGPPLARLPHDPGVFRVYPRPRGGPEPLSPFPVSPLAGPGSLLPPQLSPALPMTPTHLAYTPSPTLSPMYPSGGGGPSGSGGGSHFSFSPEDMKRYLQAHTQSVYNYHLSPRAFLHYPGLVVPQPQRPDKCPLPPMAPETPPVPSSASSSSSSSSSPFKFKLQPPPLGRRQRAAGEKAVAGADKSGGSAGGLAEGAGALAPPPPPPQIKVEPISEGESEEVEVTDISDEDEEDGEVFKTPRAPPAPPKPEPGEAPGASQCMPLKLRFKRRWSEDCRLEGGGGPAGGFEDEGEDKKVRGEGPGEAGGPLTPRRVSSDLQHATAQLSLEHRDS
The gist of the method:
as §1

The target of the next assay is T8, ETV3L (Homo sapiens, UniProt Q6ZN32 1-361).
T8 sequence: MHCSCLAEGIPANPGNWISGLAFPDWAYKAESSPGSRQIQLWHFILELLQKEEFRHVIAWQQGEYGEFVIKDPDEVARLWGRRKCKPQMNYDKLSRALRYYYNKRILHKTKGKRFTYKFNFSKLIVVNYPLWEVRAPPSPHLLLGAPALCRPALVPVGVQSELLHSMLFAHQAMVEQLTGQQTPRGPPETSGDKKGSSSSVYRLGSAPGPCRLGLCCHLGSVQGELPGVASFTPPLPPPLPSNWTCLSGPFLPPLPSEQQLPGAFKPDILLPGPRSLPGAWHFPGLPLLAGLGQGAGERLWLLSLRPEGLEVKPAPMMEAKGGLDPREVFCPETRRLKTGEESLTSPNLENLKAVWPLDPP
The gist of the method: as §1

In the next assay the target is T9, ETS2 (Homo sapiens, UniProt P15036 1-469).
T9 sequence: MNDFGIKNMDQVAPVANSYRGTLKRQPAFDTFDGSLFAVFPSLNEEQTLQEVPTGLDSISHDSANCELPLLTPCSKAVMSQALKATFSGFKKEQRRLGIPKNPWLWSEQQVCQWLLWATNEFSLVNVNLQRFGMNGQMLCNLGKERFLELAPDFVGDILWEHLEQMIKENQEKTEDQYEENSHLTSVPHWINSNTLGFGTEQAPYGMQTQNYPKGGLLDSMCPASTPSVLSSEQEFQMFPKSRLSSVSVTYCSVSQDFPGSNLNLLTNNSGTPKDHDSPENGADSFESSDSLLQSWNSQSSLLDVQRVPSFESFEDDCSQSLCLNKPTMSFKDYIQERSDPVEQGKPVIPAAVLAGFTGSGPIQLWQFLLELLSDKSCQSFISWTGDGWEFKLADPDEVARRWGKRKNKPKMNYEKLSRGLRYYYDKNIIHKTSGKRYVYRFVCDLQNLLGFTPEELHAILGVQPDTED
The gist of the method:
as §1

The next assay deals with T10, SPDEF (Homo sapiens, UniProt O95238 1-335).
T10 sequence: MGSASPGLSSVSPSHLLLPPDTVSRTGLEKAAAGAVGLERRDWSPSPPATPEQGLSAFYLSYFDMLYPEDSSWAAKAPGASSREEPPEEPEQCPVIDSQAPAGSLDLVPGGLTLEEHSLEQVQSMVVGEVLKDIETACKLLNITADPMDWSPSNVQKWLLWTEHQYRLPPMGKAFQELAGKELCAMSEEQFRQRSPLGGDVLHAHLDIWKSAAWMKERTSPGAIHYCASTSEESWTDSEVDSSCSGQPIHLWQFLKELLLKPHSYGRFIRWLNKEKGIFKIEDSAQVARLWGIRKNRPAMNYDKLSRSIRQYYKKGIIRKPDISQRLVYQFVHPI
The gist of the method:
as §1

A further assay concerns the target T11, ETV3 (Homo sapiens, UniProt P41162-2 1-143).
T11 sequence: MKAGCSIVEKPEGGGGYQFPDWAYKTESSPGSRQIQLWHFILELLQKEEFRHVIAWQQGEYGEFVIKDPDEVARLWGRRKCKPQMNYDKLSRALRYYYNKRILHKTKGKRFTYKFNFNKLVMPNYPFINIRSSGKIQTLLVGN
In short, it runs like this: as §1

The target of a further assay is ETV6 (Homo sapiens, UniProt P41212 1-452). In short, it runs like this:
as §1

Chain of ELF1 (P32519 whole entry): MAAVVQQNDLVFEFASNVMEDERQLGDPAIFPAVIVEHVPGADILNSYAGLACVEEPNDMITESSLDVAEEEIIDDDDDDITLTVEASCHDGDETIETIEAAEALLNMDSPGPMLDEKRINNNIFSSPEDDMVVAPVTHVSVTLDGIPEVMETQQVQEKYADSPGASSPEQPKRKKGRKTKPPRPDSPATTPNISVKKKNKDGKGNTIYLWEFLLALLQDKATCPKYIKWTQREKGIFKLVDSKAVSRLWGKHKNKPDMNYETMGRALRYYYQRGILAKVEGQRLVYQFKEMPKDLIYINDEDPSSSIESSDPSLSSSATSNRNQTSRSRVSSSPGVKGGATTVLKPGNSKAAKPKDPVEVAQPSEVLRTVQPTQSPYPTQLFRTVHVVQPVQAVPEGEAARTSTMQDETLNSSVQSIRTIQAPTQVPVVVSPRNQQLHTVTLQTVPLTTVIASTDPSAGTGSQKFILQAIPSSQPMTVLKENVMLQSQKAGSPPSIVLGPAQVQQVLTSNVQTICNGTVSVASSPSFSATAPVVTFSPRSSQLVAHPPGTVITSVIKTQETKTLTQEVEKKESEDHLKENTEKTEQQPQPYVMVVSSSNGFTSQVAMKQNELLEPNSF
Chain of ETV6 (P41212 whole entry): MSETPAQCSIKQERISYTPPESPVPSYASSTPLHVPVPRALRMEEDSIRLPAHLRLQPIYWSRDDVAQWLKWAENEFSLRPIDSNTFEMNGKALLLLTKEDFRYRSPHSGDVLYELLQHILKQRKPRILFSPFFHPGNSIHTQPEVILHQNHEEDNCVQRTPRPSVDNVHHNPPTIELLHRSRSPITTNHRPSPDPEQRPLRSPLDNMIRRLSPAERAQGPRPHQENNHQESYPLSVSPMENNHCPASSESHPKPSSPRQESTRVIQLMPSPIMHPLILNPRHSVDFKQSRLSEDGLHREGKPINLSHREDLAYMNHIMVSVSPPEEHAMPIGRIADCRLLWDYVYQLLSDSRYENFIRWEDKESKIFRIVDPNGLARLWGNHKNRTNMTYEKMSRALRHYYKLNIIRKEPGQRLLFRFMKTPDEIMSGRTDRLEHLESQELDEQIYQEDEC
Chain of ELF4 (Q99607 whole entry): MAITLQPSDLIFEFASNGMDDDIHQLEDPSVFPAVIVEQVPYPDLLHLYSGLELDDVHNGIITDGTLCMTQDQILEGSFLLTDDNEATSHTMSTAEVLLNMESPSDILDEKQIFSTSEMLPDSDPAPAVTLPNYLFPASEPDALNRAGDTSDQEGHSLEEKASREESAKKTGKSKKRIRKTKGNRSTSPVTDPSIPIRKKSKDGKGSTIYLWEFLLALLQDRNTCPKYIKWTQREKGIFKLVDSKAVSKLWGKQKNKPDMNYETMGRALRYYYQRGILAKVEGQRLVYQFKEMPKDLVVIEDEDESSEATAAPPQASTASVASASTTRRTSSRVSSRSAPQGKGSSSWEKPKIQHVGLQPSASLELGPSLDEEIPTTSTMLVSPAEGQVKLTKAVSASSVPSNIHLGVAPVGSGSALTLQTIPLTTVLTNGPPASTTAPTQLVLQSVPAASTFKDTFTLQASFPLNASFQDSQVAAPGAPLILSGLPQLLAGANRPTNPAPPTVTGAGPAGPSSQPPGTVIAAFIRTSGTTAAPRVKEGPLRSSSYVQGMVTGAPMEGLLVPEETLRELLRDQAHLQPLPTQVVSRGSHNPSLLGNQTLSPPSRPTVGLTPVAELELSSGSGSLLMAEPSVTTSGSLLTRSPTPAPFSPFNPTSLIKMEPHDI

CGCGAC: the binding signal with FLI1 was 1.08 fold enrichment (6-mer frequency, TF over GST control); in the assay with GABPA, 1.09 fold enrichment (6-mer frequency, TF over GST control); with ERG it was 1.04 fold enrichment (6-mer frequency, TF over GST control); with ELF1, 1.12 fold enrichment (6-mer frequency, TF over GST control); with EHF it was 1.12 fold enrichment (6-mer frequency, TF over GST control); with SPI1, 1.08 fold enrichment (6-mer frequency, TF over GST control). The binding signal with SPIB was 1.11 fold enrichment (6-mer frequency, TF over GST control); with FEV, 1.01 fold enrichment (6-mer frequency, TF over GST control); with ETV5 it was 1.08 fold enrichment (6-mer frequency, TF over GST control); with SPIC it was 1.31 fold enrichment (6-mer frequency, TF over GST control); in the assay with ELF4, 1.09 fold enrichment (6-mer frequency, TF over GST control); with ETV1, 1.06 fold enrichment (6-mer frequency, TF over GST control). Further, the binding signal is 1.16 fold enrichment (6-mer frequency, TF over GST control) with ERF; 1.04 fold enrichment (6-mer frequency, TF over GST control) in the assay with ETV3L; 1.12 fold enrichment (6-mer frequency, TF over GST control) with ETS2; 1.08 fold enrichment (6-mer frequency, TF over GST control) with SPDEF; 1.04 fold enrichment (6-mer frequency, TF over GST control) with ETV3; 1.04 fold enrichment (6-mer frequency, TF over GST control) with ETV6.
